Measured values reported in the supplement of paper PMC10849652.
The full data set covers some 7,900 targets. This sample favours those with a hit. About 0.6% of all pairs of compound and target were hits.

How the values were obtained:
Assay in all cases: log2 fold change, soluble protein after heating vs DMSO (PISA); higher = thermal stabilisation; K562 cells, 10 uM, 30 min; active = over 0.2 and 3.5 SD of the protein, either way, in both replicates (recomputed)
[1] = compound: Cc1cccc(CC(=O)N2CCc3c2ccc(-c2cn(C)c4ncnc(N)c24)c3F)n1
Outline: (§1)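 K562 cells (2×10^6 cells/mL) were treated with 10 μM compound for 30 min, and aliquots were heated for 3 min over 48°C-58°C. Pooled aliquots were extracted in PBS with 0.5% NP-40 at 4°C, and the supernatant after 21,000xg for 90 min was measured by TMTpro 16plex LC-MS/MS with channel sums equalised. Reported thermal stability, relative to control samples and from duplicates, is a log2 fold change.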

nilotinib = compound: Cc1cn(-c2cc(NC(=O)c3ccc(C)c(Nc4nccc(-c5cccnc5)n4)c3)cc(C(F)(F)F)c2)cn1 [nilotinib]
Outline: as §1

[2] = compound: Cc1nc(Nc2n[nH]c3c2CN(C(=O)N[C@H](CN(C)C)c2ccccc2)C3(C)C)c2sccc2n1
Outline: as §1

dasatinib = compound: Cc1nc(Nc2ncc(C(=O)Nc3c(C)cccc3Cl)s2)cc(N2CCN(CCO)CC2)n1 [dasatinib]
Outline: as §1

[3] = compound: Cc1ncc(-c2ccnc(Nc3ccc(S(C)(=O)=O)cc3)n2)n1C(C)C
Outline: as §1

[4] = compound: Cn1cc(-c2ccc3c(c2)CCN3C(=O)Cc2cccc(C(F)(F)F)c2)c2c(N)ncnc21
Outline: as §1

mubritinib = compound: FC(F)(F)c1ccc(/C=C/c2nc(COc3ccc(CCCCn4ccnn4)cc3)co2)cc1 [mubritinib]
Outline: as §1

bafetinib = compound: Cc1ccc(NC(=O)c2ccc(CN3CC[C@H](N(C)C)C3)c(C(F)(F)F)c2)cc1Nc1nccc(-c2cncnc2)n1 [bafetinib]
Outline: as §1

[5] = compound: Cn1cc(-c2ccc3nnc(C(F)(F)c4ccc5ncccc5c4)n3n2)cn1
Outline: as §1

tipifarnib = compound: Cn1cncc1[C@@](N)(c1ccc(Cl)cc1)c1ccc2c(c1)c(-c1cccc(Cl)c1)cc(=O)n2C [tipifarnib]
Outline: as §1

Measured: log2 fold change

FIZ1 (UniProt Q96SL8)
inactive: [1] -0.092 | nilotinib -0.09 | [2] 0.065 | dasatinib -0.026 | [3] -0.213 | [4] -0.137 | mubritinib -0.191

HNRNPK isoform 3 (UniProt P61978)
inactive: bafetinib 0.003 | [1] -0.18 | nilotinib -0.115 | [2] -0.022 | dasatinib 0.021 | [3] 0.143 | [5] -0.002 | mubritinib -0.101

GNL3 (UniProt Q9BVP2)
Sequence of UniProt Q9BVP2 (Q9BVP2 whole entry, looked up): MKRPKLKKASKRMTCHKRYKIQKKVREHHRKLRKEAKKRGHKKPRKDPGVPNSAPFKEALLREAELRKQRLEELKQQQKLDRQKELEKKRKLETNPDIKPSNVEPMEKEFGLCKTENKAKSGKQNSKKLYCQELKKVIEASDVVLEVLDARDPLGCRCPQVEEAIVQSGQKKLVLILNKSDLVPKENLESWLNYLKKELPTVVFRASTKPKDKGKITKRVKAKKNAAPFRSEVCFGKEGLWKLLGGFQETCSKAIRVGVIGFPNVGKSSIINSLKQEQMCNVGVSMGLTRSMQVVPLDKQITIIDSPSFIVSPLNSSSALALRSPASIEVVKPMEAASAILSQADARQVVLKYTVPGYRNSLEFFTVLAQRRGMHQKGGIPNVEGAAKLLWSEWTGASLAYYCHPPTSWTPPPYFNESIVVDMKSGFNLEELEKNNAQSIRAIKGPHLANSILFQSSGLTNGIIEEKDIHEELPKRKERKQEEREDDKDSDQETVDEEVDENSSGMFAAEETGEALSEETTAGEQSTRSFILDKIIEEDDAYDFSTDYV
inactive: bafetinib -0.038 | [1] -0.078 | nilotinib -0.007 | [2] 0.011 | dasatinib -0.031 | [3] 0.056 | [4] 0.069 | mubritinib 0.134

GBA2 (UniProt Q9HCG7)
inactive: bafetinib 0.045 | nilotinib -0.057 | [2] -0.061 | dasatinib -0.144 | [3] 0.007 | [4] 0.138 | tipifarnib 0.091 | mubritinib 0.234

GBE1 (UniProt Q04446)
Sequence of UniProt Q04446 (Q04446 whole entry, looked up): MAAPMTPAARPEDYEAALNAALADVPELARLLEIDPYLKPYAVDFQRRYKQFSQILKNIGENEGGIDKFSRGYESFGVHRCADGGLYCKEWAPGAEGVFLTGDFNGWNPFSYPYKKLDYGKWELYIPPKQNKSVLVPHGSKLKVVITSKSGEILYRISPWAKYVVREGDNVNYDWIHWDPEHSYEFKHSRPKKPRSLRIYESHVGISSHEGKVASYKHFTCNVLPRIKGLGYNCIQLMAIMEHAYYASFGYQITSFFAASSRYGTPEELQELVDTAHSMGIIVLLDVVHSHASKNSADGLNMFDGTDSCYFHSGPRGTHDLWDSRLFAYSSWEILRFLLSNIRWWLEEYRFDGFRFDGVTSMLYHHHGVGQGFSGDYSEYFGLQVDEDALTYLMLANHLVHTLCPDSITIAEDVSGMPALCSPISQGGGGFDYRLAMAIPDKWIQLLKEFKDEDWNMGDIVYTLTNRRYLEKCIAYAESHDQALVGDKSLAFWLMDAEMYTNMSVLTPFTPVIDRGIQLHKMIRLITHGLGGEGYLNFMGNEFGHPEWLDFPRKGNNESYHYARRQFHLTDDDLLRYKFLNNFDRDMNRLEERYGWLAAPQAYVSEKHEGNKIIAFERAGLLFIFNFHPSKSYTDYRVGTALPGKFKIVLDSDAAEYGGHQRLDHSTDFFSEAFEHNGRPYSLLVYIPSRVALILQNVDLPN
inactive: bafetinib 0.067 | dasatinib -0.275 | [4] -0.004 | [5] 0.059 | tipifarnib -0.608 | mubritinib 0.181

HNRNPUL1 (UniProt M0R247)
inactive: nilotinib 0.061 | [2] -0.13 | dasatinib 0.206 | [3] 0.025 | [4] -0.024 | tipifarnib 0.259

FCHO1 (UniProt O14526)
Sequence of UniProt O14526 (O14526 whole entry, looked up): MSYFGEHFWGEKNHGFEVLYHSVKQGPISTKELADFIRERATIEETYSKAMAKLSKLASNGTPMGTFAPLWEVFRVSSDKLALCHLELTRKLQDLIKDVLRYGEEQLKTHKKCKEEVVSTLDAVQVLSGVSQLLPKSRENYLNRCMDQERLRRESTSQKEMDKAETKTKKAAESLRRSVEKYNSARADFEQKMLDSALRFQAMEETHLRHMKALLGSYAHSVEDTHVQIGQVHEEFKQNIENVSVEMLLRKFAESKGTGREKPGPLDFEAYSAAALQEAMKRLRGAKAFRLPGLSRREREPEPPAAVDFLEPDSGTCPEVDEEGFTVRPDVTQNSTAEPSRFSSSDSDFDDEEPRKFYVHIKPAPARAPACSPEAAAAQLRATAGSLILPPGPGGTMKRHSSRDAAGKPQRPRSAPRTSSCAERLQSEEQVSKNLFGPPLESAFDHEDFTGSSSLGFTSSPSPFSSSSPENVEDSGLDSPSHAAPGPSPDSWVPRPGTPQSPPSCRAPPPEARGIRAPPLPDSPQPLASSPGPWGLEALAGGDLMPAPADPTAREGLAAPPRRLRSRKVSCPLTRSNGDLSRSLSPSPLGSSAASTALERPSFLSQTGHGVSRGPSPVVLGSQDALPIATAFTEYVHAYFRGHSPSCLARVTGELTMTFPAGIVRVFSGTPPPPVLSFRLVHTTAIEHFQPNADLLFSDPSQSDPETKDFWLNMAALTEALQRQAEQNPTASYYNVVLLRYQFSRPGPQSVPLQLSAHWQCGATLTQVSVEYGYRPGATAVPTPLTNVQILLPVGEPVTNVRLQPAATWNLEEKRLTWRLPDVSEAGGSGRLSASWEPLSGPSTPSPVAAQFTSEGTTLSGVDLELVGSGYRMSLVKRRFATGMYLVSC
inactive: nilotinib -0.118 | [2] -0.067 | dasatinib -0.275 | [3] -0.127 | [4] 0.079 | [5] 0.033 | tipifarnib -0.119 | mubritinib -0.003

GAB2 (UniProt Q9UQC2)
inactive: [1] 0 | dasatinib -0.599 | [4] 0.002 | [5] 0 | tipifarnib 0.175 | mubritinib 0.075

FYB1 isoform 3 (UniProt O15117)
Sequence of UniProt O15117 (O15117 whole entry, looked up): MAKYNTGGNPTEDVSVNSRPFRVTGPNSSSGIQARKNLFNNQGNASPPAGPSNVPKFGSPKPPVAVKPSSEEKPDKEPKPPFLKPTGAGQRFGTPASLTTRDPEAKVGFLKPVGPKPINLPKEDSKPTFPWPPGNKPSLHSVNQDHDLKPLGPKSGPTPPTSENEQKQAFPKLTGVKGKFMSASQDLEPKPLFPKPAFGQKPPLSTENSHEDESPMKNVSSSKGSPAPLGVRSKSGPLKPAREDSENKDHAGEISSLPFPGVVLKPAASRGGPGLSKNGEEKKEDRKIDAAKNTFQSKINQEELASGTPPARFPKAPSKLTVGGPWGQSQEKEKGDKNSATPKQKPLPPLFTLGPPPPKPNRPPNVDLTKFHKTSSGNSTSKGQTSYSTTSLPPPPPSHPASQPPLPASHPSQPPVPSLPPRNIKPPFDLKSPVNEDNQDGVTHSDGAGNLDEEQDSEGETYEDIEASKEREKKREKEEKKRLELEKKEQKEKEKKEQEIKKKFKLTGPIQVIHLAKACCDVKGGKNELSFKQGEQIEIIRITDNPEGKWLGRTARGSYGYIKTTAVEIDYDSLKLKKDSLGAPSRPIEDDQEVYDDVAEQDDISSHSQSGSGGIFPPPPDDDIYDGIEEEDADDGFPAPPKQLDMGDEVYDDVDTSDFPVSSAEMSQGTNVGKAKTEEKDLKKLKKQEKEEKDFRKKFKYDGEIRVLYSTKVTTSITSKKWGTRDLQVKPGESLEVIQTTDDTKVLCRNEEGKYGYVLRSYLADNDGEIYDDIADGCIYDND
inactive: bafetinib -0.019 | [1] -0.071 | nilotinib -0.036 | [2] -0.026 | dasatinib -0.021 | [3] -0.077 | [5] -0.156 | tipifarnib -0.025 | mubritinib 0.085

FEN1 (UniProt P39748)
Sequence of UniProt P39748 (P39748 whole entry, looked up): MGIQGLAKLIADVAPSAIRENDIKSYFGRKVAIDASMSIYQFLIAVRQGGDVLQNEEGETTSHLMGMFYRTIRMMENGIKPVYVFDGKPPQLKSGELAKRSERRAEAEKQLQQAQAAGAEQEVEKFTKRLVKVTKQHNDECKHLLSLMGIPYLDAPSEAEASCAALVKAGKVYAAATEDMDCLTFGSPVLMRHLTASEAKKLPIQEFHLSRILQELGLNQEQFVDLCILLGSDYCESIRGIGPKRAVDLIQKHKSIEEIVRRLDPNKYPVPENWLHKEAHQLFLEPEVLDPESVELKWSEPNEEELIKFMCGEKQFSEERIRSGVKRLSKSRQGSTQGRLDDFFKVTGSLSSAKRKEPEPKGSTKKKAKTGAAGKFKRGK
inactive: bafetinib 0.02 | [1] 0.23 | nilotinib -0.149 | [2] 0.053 | [3] -0.05 | [4] 0.16 | [5] 0.164 | tipifarnib -0.274 | mubritinib 0.314

GPS2 (UniProt Q13227)
Sequence of UniProt Q13227 (Q13227 whole entry, looked up): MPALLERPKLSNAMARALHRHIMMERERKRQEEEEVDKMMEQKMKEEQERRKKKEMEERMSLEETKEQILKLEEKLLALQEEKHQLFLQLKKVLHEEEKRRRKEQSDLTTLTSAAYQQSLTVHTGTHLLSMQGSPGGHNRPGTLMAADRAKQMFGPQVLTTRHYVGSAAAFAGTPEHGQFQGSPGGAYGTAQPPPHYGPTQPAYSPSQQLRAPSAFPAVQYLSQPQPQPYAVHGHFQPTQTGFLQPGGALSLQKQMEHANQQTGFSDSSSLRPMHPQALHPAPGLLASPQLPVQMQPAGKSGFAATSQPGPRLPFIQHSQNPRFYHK
inactive: bafetinib -0.157 | nilotinib 0 | [2] -0.045 | [3] -0.074 | [5] 0.02 | tipifarnib -0.033 | mubritinib -0.059

GAK (UniProt O14976)
inactive: [1] -0.072 | nilotinib 0.257 | [2] 0.792 | dasatinib 1.31 | [3] 0.232 | [4] -0.07 | [5] -0.031 | tipifarnib -0.238 | mubritinib 0.005

HBZ, A0A494C057
inactive: bafetinib -0.015 | nilotinib 0.171 | [2] -0.035 | [3] 0.127 | mubritinib -0.08

FUNDC1 (UniProt Q8IVP5)
Sequence of UniProt Q8IVP5 (Q8IVP5 whole entry, looked up): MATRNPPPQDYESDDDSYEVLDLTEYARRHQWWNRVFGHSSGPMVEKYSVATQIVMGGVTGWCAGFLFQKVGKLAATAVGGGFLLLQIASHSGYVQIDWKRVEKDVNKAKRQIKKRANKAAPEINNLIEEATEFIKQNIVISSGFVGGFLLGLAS
inactive: bafetinib -0.169 | tipifarnib 0 | mubritinib 0.066

GOLGA6B (UniProt A6NDN3)
Sequence of UniProt A6NDN3 (A6NDN3 whole entry, looked up): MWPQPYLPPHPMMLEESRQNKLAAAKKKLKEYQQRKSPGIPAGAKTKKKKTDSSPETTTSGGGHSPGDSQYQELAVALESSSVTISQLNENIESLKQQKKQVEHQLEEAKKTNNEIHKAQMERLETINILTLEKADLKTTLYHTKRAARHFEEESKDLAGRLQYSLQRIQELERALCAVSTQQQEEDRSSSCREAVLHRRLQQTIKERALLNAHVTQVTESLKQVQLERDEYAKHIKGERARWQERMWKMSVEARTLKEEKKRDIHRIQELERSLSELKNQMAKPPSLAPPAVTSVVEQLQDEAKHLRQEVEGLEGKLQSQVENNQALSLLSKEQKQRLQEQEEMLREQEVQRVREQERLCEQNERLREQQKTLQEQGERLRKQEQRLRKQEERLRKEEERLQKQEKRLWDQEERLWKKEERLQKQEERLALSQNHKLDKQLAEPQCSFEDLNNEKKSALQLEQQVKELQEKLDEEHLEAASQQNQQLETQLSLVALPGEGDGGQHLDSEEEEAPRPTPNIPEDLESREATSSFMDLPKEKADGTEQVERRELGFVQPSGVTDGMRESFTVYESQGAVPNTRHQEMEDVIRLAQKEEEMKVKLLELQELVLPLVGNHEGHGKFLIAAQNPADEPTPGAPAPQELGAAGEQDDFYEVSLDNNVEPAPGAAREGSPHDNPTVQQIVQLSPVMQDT
inactive: bafetinib -0.087 | [1] -0.042 | nilotinib -0.183 | [2] 0.02 | [3] 0.02 | mubritinib 0.146

ICMT (UniProt O60725)
Sequence of UniProt O60725 (O60725 whole entry, looked up): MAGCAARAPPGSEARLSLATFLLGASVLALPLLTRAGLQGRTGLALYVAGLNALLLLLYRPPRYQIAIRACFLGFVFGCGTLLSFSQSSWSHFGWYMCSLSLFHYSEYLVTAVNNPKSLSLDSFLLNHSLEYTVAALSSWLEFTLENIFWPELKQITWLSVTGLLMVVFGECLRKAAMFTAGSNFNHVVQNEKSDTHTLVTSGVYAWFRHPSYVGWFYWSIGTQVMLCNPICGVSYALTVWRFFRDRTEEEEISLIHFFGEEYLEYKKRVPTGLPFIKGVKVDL
inactive: bafetinib -0.103 | nilotinib 0.049 | [2] 0.17 | dasatinib 0.065 | [3] -0.003 | [5] 0.113 | tipifarnib 0.107 | mubritinib 0.284

FOXO3 (UniProt O43524)
inactive: [1] 0.002 | dasatinib -0.14 | [4] 0 | [5] -0.013 | tipifarnib -0.139 | mubritinib -0.057

GGA2 (UniProt Q9UJY4)
inactive: bafetinib 0.024 | nilotinib -0.031 | [2] 0.065 | dasatinib 0.075 | [3] -0.013 | [4] 0.024 | [5] 0.034 | tipifarnib -0.003 | mubritinib 0.014

FCF1 (UniProt Q9Y324)
Sequence of UniProt Q9Y324 (Q9Y324 whole entry, looked up): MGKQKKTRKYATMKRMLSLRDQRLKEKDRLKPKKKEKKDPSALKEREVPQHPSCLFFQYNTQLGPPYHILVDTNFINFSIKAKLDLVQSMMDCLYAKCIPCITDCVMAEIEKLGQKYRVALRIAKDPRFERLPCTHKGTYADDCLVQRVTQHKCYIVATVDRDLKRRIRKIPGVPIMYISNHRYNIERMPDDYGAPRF
inactive: [1] 0.042 | dasatinib 0.139 | [5] -0.119 | tipifarnib 0.242 | mubritinib -0.129

FMR1 (UniProt Q06787)
inactive: [1] -0.146 | [4] -0.224 | [5] -0.028 | tipifarnib -0.129 | mubritinib -0.175

IFITM3 (UniProt Q01628)
inactive: bafetinib -0.073 | nilotinib 0.07 | [2] -0.2 | dasatinib -0.076 | [3] -0.01 | [4] 0.049 | [5] -0.149 | tipifarnib 0.113 | mubritinib -0.157

H3-3A (UniProt P84243)
inactive: bafetinib -0.046 | nilotinib -0.038 | [2] -0.123 | dasatinib -0.133 | [3] -0.067 | [4] 0.08 | tipifarnib -0.261 | mubritinib 0.236
